# Screening data from PubChem.
# Sm TGR inh = blocks Schistosoma mansoni thioredoxin glutathione reductase; purified TGR, DTNB reduction, TNB absorbance 405 nm; Potency, µM (top dose mostly 114 µM), usual class: inhibitors; 360,000 compounds, 3% hits; further: nearly all actives have a fitted effect of over 60% in size
#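 Kinetic colorimetric format: TGR-catalysed, NADPH-driven DTNB reduction monitored via TNB absorbance. Enzyme dispensed at 20 nM; compound exposure 15 min at room temperature before reaction start.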
# LmPK inh = LmPK (Leishmania mexicana) enzyme inhibition; Potency, µM (highest dose often 57.5 µM), usual class: inhibitors; Q27686; 290,000 compounds, 0.37% hits; AID 1721; purified LmPK, Kinase-Glo ATP luminescence, 1 h
#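 ATP generated from ADP (0.1 mM) and PEP (0.5 mM) by 0.1 nM LmPK over 1 h at room temperature (pH 7.2 imidazole buffer) was detected by coupled luciferase luminescence. Values were normalized to uninhibited and no-enzyme wells.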
# Giardia FBPA inh = inhibitors of Giardia lamblia fructose-1,6-bisphosphate aldolase | A8B2U2 | purified Giardia FBPA | Potency, µM (titrated, usually from 59.6 µM), usual class: inhibitors | 290,000 compounds, 0.71% hits; further: nearly all actives have a fitted effect of over 55% in size
# Target sequence (A8B2U2 whole entry, looked up): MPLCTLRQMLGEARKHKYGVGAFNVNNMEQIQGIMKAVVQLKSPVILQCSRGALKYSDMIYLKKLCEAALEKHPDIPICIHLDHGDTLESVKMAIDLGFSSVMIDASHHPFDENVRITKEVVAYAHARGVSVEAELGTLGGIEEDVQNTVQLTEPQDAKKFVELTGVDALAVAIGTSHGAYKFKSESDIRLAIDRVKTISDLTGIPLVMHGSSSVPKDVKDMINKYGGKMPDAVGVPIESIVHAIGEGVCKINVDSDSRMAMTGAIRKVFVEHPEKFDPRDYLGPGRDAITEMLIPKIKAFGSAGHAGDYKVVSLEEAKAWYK
#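 40 nM FBPA preincubated 10 min at RT with compound (up to 57.5 uM final), then substrate plus GAPDH/TPI/NAD/arsenate coupling and diaphorase/resazurin added. Fluorescence read after 20 min at RT, 525/598 nm.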
# Tb PYK inh = T. brucei pyruvate kinase inhibition; Potency, µM (series often up to 76.8 µM), usual class: inhibitors; Q57TT1; AID 624173; 410,000 compounds, 0.12% hits; TbPYK enzyme, Kinase-Glo Plus ATP luminescence, 45 min; further: nearly all actives have a fitted effect of over 50% in size
#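 Glycolytic pyruvate kinase of T. brucei was incubated with substrate, test compound and 130 uM ADP for 45 minutes at room temperature. Luminescent Kinase-Glo Plus signal was measured after 10 minutes.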
# Cycloheximide cs = affects cycloheximide protein synthesis inhibition readout, counter-screen | cell reporter, cycloheximide protein synthesis inhibition counterscreen | max response, % | 300,000 compounds, 12% hits; in the data active means max response mostly above about 13%, no sharp cut-off; inactive means mostly below about 14%; further: read at 38.3 µM for the half of the compounds with a filed dose
# Shiga toxin inh = inhibitors of Shiga toxin in Vero cells. Vero cells, Shiga toxin protein synthesis inhibition reporter. 290,000 compounds, 9.2% hits. AID 2315. inhibition, % at 38.7 µM; in the data active means inhibition mostly above about 28%, no sharp cut-off; inactive means mostly below about 43%
# Numbers stand for hits; - = inactive; ? = inconclusive; . = no result shown; + = active, no number; [ ] = dose if it differs, or a comment. Shown is part of a subset that was picked to be rich in hits. Unless noted, the call rests on the fitted dose curve; in most records, active means well fitted curve in the direction sought with a large enough effect; inconclusive means small, poorly fitted or top-dose-only effect, or another doubt; inactive means no such curve, though single readings can be large; an effect the other way counts as inactive or inconclusive.
SMILES,Sm TGR inh,LmPK inh,Giardia FBPA inh,Tb PYK inh,Cycloheximide cs,Shiga toxin inh
CCOC(=O)c1nc(N2CCN(c3ccc(F)cc3)CC2)c2c(C)noc2n1,-,.,.,-,.,.
CCC(C)c1ccc(Nc2ncccc2C#N)cc1 (configuration not stated),-,-,-,-,38.3,69.3
Cn1c(SCC(=O)NC2CC2)nnc1-c1cccs1,-,-,.,-,62,75
Cc1cccc(N2CCN(c3cc(C)nc4c(-c5ccc(Cl)cc5)c(C)nn34)CC2C)c1 (configuration not stated),-,.,.,-,.,.
COc1cccc(/C=N/NC(=O)C(=O)N/N=C/c2cccc(OC)c2O)c1O,-,-,-,-,-,-
CCc1ccc(-n2nc3cc(C)c(NC(=O)c4cc(Cl)ccc4OC)cc3n2)cc1,-,.,.,-,.,.
Cc1cccc(-n2ncc3c(N(C)C4CCCCC4)ncnc32)c1,-,-,-,-,90,127
CCC(C)NC(=O)c1cc2c(=O)n(CC)c3ccccc3c2s1 (configuration not stated),-,-,-,-,12,-
CC(C)(C)c1nc(S(=O)(=O)c2ccc(Cl)cc2)c(N2CCOCC2)o1,8.9µM,-,-,-,-,-
CCOc1ccc(N/C(C)=C/C(=O)c2ccc3c(c2)OCCO3)cc1,-,-,?,-,56,60
CCn1ccc(C(=O)Oc2ccc(Cl)cc2)n1,-,-,-,-,21.6,56.4
CCOC(=O)CCNC(=O)CCc1nnc(CCCc2ccccc2)o1,-,-,-,-,29,96
Cc1cccc2cc(/C=N/Nc3ccc(C(=O)O)cc3)c(Cl)nc12,-,-,-,-,68,128
Cn1cc(Br)c(C(=O)N/N=C/c2cccc(OC3CSC3)c2)n1,-,-,-,-,57,+
CCCC(=O)Nc1ccc(NC(=S)NC(=O)c2ccccc2[N+](=O)[O-])cc1,-,-,-,-,-,-
CNc1nc(-c2c[nH]c3ccccc23)cs1,-,-,-,-,-,-
Nc1c(-c2ccccc2)cnn1-c1ccccc1,-,?,-,-,43.7,86.8
Oc1c(Cl)cc(Cl)c2c1NCCC2,1µM,-,?,-,-,-
O=C(CCCCCNC(=O)N1CCn2c1nc1ccccc12)NCc1ccc(F)cc1,-,-,.,-,-,-
COc1ccccc1NC(=O)c1ccc(-c2ccccc2F)o1,-,-,-,-,28,70
O=C(Nc1ccccc1)c1cc(-c2ccccc2Cl)no1,-,-,-,-,47,122
CCOP(=O)(OCC)C1NC(=O)N(c2ccccc2)C1=O (configuration not stated),-,-,-,-,-,-
O=C(C1CCN(S(=O)(=O)Cc2ccccc2)CC1)N1CCN(c2ccccc2F)CC1,-,.,.,-,.,.
Cc1ccc(-c2cc(-c3nnc(SCC(=O)NCC(C)C)n3N)c3ccccc3n2)cc1,-,-,-,-,36,-
c1ccc(Cc2nn3c(C4COc5ccccc5O4)nnc3s2)cc1 (configuration not stated),-,-,-,?,33,72
SMILES,Sm TGR inh,LmPK inh,Giardia FBPA inh,Tb PYK inh,Cycloheximide cs,Shiga toxin inh
Cc1ccsc1/C=C1\SC(N)=NC1=O,-,-,-,-,20,-
O=C(CN1C(=O)c2ccccc2C1=O)NCCc1c[nH]c2ccc(Cl)cc12,-,-,-,-,-,-
COC(=O)C1=C(C)NC=C([N+](=O)[O-])C1c1ccc(OC)cc1 (configuration not stated),-,-,-,-,-,-
Cc1cccc(N2CCN(C(=O)C3CCCN(S(=O)(=O)c4ccc(Br)s4)C3)CC2)c1C (configuration not stated),-,.,.,-,.,.
COCCOC(=O)c1nccnc1C(=O)Nc1ccc(S(=O)(=O)N2CCOCC2)cc1,-,-,-,-,-,-
Cc1cccc2nc3ccccc3nc12,-,-,-,-,17,-
Cc1ccc(C)c(SCC(=O)c2ccc[nH]2)c1,-,-,-,-,42,56
O=C(/C=C\c1ccccc1[N+](=O)[O-])Nc1ccccc1,-,-,-,-,39.4,51.8
O=C(N/N=C/c1ccc([N+](=O)[O-])o1)c1cc(-c2ccc(-c3ccccc3)cc2)nc2ccccc12,?,-,-,-,32,101
O=C(Nc1ccon1)c1sc2cc(F)ccc2c1Cl,-,-,-,-,33,75
CCC(=O)Nc1ccc2c(c1)OCCO2,-,-,-,-,-,-
CCOC(=O)Cc1c(C)nc2c(-c3cccc(Br)c3)cnn2c1C,-,-,-,-,-,-
